# Hits are enriched below; roughly 9.2% of the tested compounds scored in any of these assays.
# ELG1 genotoxic: induces genotoxicity in HEK293T cells with luciferase-tagged ELG1. HEK293T ELG1-luciferase reporter, luminescence, 16 h. 330,000 tested, 1.3% active. Potency, µM (highest dose often 46 µM), inactives show at the top dose activity change, positive = activation, hits mostly activators; note: % of control where 0% means no effect; nearly all actives have a fitted effect of over 60% in size
#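 ELG1-luciferase HEK293T cells, 2,000/well; compound pinned in; 16 hr, 37 °C, 5% CO2; ONE-Glo, 30 min RT; luminescence on CCD imager.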
# Rab9 prom act: activators of Rab9 promoter. Huh7 Rab9 promoter-luciferase reporter, luminescence, 24 h. Potency, µM (series often up to 9.22 µM), without a hit: top-dose activation, negative = inhibition, most hits filed as activators. 320,000 tested, 2.8% active. AID 485297; note: % of control where 0% means no effect; nearly all actives have a fitted effect of over 60% in size
#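 Measured in stably transfected Huh7 cells bearing a Rab9 promoter–luciferase construct: 24 h compound treatment at 37 °C, followed by luminescence detection.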
# FLuc counter: inhibits or activates purified firefly luciferase, miR-21 counter-screen; AID 588342; 360,000 tested, 6.9% active; purified FLuc, Km substrates, luminescence inhibition; Potency, µM (doses to about 57.5 µM), inactives show at the top dose activity change, negative = inhibition, usual class: inhibitors;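 note: plate controls were vehicle for no effect and reference inhibitor for full effect; nearly all actives have a fitted effect of over 55% in size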
# Target sequence (P08659 whole entry, looked up): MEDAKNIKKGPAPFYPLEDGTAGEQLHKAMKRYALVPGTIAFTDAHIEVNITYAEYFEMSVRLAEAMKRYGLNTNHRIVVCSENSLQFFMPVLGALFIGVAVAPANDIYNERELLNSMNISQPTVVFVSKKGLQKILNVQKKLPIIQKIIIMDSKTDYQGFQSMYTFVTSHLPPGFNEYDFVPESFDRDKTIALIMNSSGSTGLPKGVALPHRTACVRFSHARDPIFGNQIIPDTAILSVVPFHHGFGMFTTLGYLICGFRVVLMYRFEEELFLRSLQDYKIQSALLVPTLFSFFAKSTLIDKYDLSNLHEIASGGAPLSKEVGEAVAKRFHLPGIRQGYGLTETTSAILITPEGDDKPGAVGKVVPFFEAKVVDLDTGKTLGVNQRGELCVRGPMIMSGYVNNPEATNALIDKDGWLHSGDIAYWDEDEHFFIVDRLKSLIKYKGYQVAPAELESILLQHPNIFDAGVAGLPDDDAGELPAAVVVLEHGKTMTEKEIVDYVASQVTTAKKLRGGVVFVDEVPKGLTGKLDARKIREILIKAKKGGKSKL
#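 Purified P. pyralis luciferase, 10 nM final, with Km-level 10 uM D-luciferin and 10 uM ATP in 50 mM Tris acetate pH 7.5, 10 mM Mg acetate, 0.01% Tween-20, 0.05% BSA; 6-point qHTS titration about 60 µM downward; luminescence read.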
# NPC1 prom act: activators of NPC1 promoter | 320,000 tested, 2.4% active | Huh7 NPC1 promoter luciferase reporter, 24 h | Potency, µM (doses to about 9.22 µM), for the others: at the highest dose activation, actives largely listed as activators; note: % of control where 0% means no effect; nearly all actives have a fitted effect of over 60% in size
#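 Quantitative HTS used a cell-based reporter: Huh7 cells stably bearing the NPC1 promoter upstream of luciferase were treated with compounds for 24 h, and promoter activation was read as luminescence.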
# SMN2 splice enh: SMN2 splice variant enhancement | HEK293 SMN2-luciferase splicing reporter, luminescence, 30-36 h | Potency, µM (titrated, usually from 46.1 µM), for inactives: at the top dose activity change, positive = activation, hits mostly activators | 210,000 tested, 2.8% active; note: % of control where 0% means no effect; nearly all actives have a fitted effect of over 55% in size
#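 HEK293 cells carry an SMN2 […]–luciferase reporter in which exon 7 inclusion puts luciferase in frame. Cells were plated 10-12 h before compound addition, then incubated 30-36 h at 37C. ONE-Glo luminescence was read; sodium butyrate at 4.5 mM final served as control.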
# ELG1 repair inh: ELG1-dependent DNA repair inhibition; HEK293T ELG1-luciferase reporter, luminescence, 16 h; DNA damage induced by 5-fluorouridine; Potency, µM (top dose mostly 46.1 µM), without a hit: at the top dose activity change, negative = inhibition, most hits filed as inhibitors; 330,000 tested, 2.3% active; note: % is set by controls: 0 for no effect and ±100 for the full control effect; nearly all actives have a fitted effect of over 55% in size
#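 DMSO vehicle served as the neutral condition. Each well held 2,000 cells given 5-fluorouridine plus compound; after 16 hr at 37 °C/5% CO2, ONE-Glo was added and luciferase measured 30 min later.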
# Numbers without * were called inactive; u = inconclusive; x = not tested or not shown; [ ] = remark or other dose. Calls come from the whole dose curve; as a rule, active = well fitted curve in the direction sought with a large enough effect; inconclusive = small, poorly fitted or top-dose-only effect, or another doubt; inactive = no such curve, though single readings can be large; an effect the other way counts as inactive or inconclusive. Potency is the fitted concentration of half-maximal effect.
SMILES,ELG1 genotoxic,Rab9 prom act,FLuc counter,NPC1 prom act,SMN2 splice enh,ELG1 repair inh
COc1cc(/C=C/[N+](=O)[O-])ccc1O,-18%,1%,u,-6%,u,23µM*
CC(=O)OC(C)(C)/C=C/C(=O)C(C)(O)C1[C@H](O)C[C@@]2(C)C3CC=C4C(CC[C@@H](O)C4(C)C)[C@]3(CO)C(=O)C[C@]12C (some centres not stated),-8%,-44%,1%,-43%,x,u
Cc1cc(C(=O)Nc2ccc(CC(=O)O)cc2)c(C)o1,0%,3%,11µM*,-8%,x,22%
Nc1nc(N)c(N=Nc2ccc([As](=O)(O)O)c(O)c2)c(N)n1,x,x,x,x,-14%[9.22 µM],x
C[N+](C)(C)CC#CCOC(=O)Nc1cccc(Cl)c1,x,-6%[46.1 µM],x,11%[46.1 µM],23%,x
CN(C)c1ccc(N(C)C)cc1,x,x,x,x,-9%,x
COP(=O)(OC)c1nc(-c2cccc3ccccc23)oc1N1CCCCC1,-9%,1%,-9%,-3%,-20%,u
Cc1ccnc(-n2c(C)cc(C=C3C(=O)N(C)C(=S)N(C)C3=O)c2C)c1,8%,-2%,19µM*,1%,-3%,0%
O=S(=O)(c1ccc(F)c(F)c1F)N1CCN(c2ncnc3sccc23)CC1,-2%,x,x,x,x,u
COc1ccc(N2C(=O)/C(=C/c3ccc(N(C)C)o3)C(=O)NC2=S)cc1,u,4%,-9%,-3%,x,u
CCN(CC)c1ccc(N=Cc2c(O)n(-c3ccccc3C)c(=O)[nH]c2=O)cc1,3%,-2%,u,0%,0%,0%
Nc1nc(N)c(N=Nc2ccc([As](=O)(O)O)cc2)c(=O)[nH]1,x,x,x,x,-9%[9.22 µM],x
COC(=O)C1=C(c2ccccc2OCc2ccccc2)C[C@@H]2CC[C@H]1N2C(=O)NCc1ccc(N(C)C)cc1,-4%,-8%,8%,-2%,x,16µM*
COc1ccc2nc(NC(=O)CCc3nc(C4=CCN(C)CC4)no3)sc2c1,-3%,-3%,21µM*,-2%,-6%,3%
Cc1ccc(-c2nnc(Nc3ccc(OC(F)(F)Cl)cc3)c3ccccc23)cc1S(=O)(=O)NC(C)(C)CO,x,x,5.4µM*,x,16%,x
CN(C)C(=O)Oc1ccc(-c2cn3cc(Cl)ccc3n2)cc1,u,0.4µM*,0.95µM*,0.71µM*,8.9µM*,u
COc1cccc(N2C(=O)/C(=C/c3ccc(C)o3)C(=O)NC2=S)c1,2%,9%,15µM*,1%,x,4%
Cc1cccc(NC(=O)CSc2ccc(-c3ccco3)nn2)c1,-1%,14%,27µM*,1%,-37%,-14%
O=Cc1cn(CCCOc2ccccc2)c2ccccc12,-9%,u,-19%,u,-61%,u
COc1ccc(CN2C(=O)NC(=O)/C(=C\c3ccco3)C2=O)cc1,-1%,-2%,24µM*,-9%,1%,u
CC1CCN(CC(=O)c2ccc3c(c2)OCCO3)CC1,u,u,11µM*,u,13µM*,u
O=C(Nc1ccccc1)Oc1ccccc1,4%,1%,-11%,-3%,25%,21%
On1ccccc1=S,-53%,-36%,8.5µM*,-24%,x,u
Cc1cc(C(=O)Nc2ccccc2)nn1C(C)(C)C,u,2.2µM*,6.7µM*,2.2µM*,x,u
CC(C)(C)c1ccc(C(=O)Nc2ccc(Cl)cc2C(=O)c2ccccc2)cc1,x,x,-5%,x,-16%,x
O=NN(c1ccccc1)c1ccccc1,x,x,x,x,-6%,x
Cc1cccc(OCCn2c(=O)oc3ccc(C)cc32)c1,u,u,19µM*,18%,x,u
O=C(Nc1ccc(Cl)c(Cl)c1)O/N=C/c1ccncc1,-2%,0%,-14%,-4%,u,2%
